Assay outcomes (PubChem)
NS1 inh: inhibitors of influenza NS1 protein function | Potency, µM (highest dose often 46.1 µM) | actives 0.4% (n = 270,000) | AID 2326; note: actives are rising curves; nearly all actives have a fitted effect of over 50% in size
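S. cerevisiae expressing influenza A NS1, grown in glucose, washed, then diluted 1:100 into pH 6.0 -URA galactose medium with 23 nl compound. Growth recovery read as OD600; NS1-free strain serves as control.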
Pf growth 96h: inhibits malaria parasite growth, 96 h; P. falciparum luciferase reporter growth, 96 h; Potency, µM (series often up to 28.7 µM), most hits filed as inhibitors; actives 6.9% (n = 320,000); AID 504834; active = well fitted inhibition curve with a large enough effect; inconclusive = small, poorly fitted or top-dose-only effect, or another doubt; inactive = no such curve, though single readings can be large or run the other way
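Plates of compound plus infected erythrocytes (2% hematocrit, 0.05% parasitemia final) incubate 96 hours, 37 C, 5% CO2. Detection reagent added; reduced luminescence from the parasites' luciferase reporter flags inhibition.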
Pf growth 48h: inhibits P. falciparum growth in the first generation, 48 h. P. falciparum luciferase growth in erythrocytes, 48 h. Potency, µM (titrated, usually from 28.7 µM), most hits filed as inhibitors. actives 5.9% (n = 310,000); active = well fitted inhibition curve with a large enough effect; inconclusive = small, poorly fitted or top-dose-only effect, or another doubt; inactive = no such curve, though single readings can be large or run the other way
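Read-out is firefly luciferase luminescence from an integrated reporter in P. falciparum, so falling signal marks reduced parasite growth. Infected erythrocytes were at 2% hematocrit and 0.1% parasitemia (final) in Albumax-supplemented RPMI 1640.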
CHX counter: affects cycloheximide protein synthesis inhibition readout, counter-screen. actives 12% (n = 300,000). cell reporter, cycloheximide protein synthesis inhibition counterscreen. max response, %. AID 2314; in the data active = max response mostly above about 13%, no sharp cut-off; inactive = mostly below about 14%; note: read at 38.3 µM for the half of the compounds with a filed dose
Shiga inhibitor: inhibitors of Shiga toxin in Vero cells. Vero cells, Shiga toxin protein synthesis inhibition reporter. inhibition, % at 38.7 µM. actives 9.2% (n = 290,000). AID 2315; in the data active = inhibition mostly above about 28%, no sharp cut-off; inactive = mostly below about 43%
SARS PLpro yeast: SARS-CoV PLP inhibition in yeast; S. cerevisiae expressing SARS-CoV PLpro, growth rescue; Potency, µM (titrated, usually from 32.9 µM), actives largely listed as activators; actives 0.19% (n = 330,000); note: nearly all actives have a fitted effect of over 55% in size
Large screens that a line does not name were inactive. A selection: hits, their analogues and other compounds. The true share with any hit is near 21%. Unless noted, calls come from the whole dose curve.

O=C(NCC(=O)N1CCN(S(=O)(=O)c2cccs2)CC1)c1ccc(Cl)cc1	Pf growth 96h inconclusive
Cc1c(Cc2ccccc2)c(=O)oc2cc(O)ccc12	none
O=c1c2ccccc2sn1-c1ccccc1	Pf growth 48h inconclusive, CHX counter 24.4 (no result: Pf growth 96h)
COc1cc(NC(=O)C(C)Oc2ccccc2)c(OC)cc1NC(=O)c1ccccc1 (configuration not stated)	Pf growth 96h inconclusive, Pf growth 48h 10µM
O=c1[nH]ncc(N/N=C/c2ccccc2)c1Cl	SARS PLpro yeast inconclusive (no result: Pf growth 96h)
CCOc1ccc(C(=O)N2CCC3(CC2)NCCc2[nH]cnc23)cc1	NS1 inh inconclusive, Pf growth 48h inconclusive
O=C(c1ccc(Oc2ccccc2)cc1)c1nc2c(n1O)CCCC2	CHX counter 21 (no result: Pf growth 48h)
O=C(Cc1ccc(Cl)c(Cl)c1)Nc1ccccc1N1CCCC1	Pf growth 96h 12µM
CC(Oc1ccccc1)C(=O)N=C1SC2CS(=O)(=O)CC2N1CCc1ccccc1 (configuration not stated)	Pf growth 96h inconclusive, Pf growth 48h inconclusive
COC(=O)c1sc(N)c(C(=O)OC)c1CSc1nnnn1C	Pf growth 96h 9.3µM, Pf growth 48h 10µM
COc1cc(C(=O)NCCc2ncccc2C)ccc1OC1CCN(C(C)=O)CC1	Pf growth 48h 9.3µM
CC(/C=N/NC(=O)c1nnn(-c2nonc2N)c1CN1CCCCC1)=C\c1ccccc1	Pf growth 96h 9.3µM, Pf growth 48h inconclusive
COc1cc(OC)cc(C(=O)Nc2cccc(NC(=O)c3ccccc3)c2)c1	Pf growth 96h inconclusive (no result: Pf growth 48h)
O=C1NCCCC1C(=O)N/N=C/c1cccc(O)c1 (configuration not stated)	none
Cc1[nH]nc2c1C(c1ccc(-c3ccc(Cl)cc3)o1)C(C#N)=C(N)O2 (configuration not stated)	Pf growth 96h inconclusive
Cc1ccc(C(C(=O)Nc2ccc3c(c2)OCO3)N(C)C(=O)Cc2c[nH]c3ccccc23)cc1 (configuration not stated)	NS1 inh inconclusive, Pf growth 96h inconclusive, Pf growth 48h inconclusive
Cc1nc2ncnn2c(C)c1CCC(=O)NC(C)c1ccc2c(c1)OCCO2 (configuration not stated)	none (no result: Pf growth 96h)
COc1ccc(C2c3c(oc4ccc(F)cc4c3=O)C(=O)N2CCN2CCOCC2)cc1OC (configuration not stated)	none (no result: Pf growth 96h, Pf growth 48h, CHX counter, Shiga inhibitor, SARS PLpro yeast)
CCOC(=O)C1CCCN(C(=O)Cn2nc(Cc3cccnc3)c3ccccc3c2=O)C1 (configuration not stated)	Pf growth 96h 7.38µM (no result: Pf growth 48h)
Cc1ccc2oc(=O)c3cnn(CC(=O)NC4CCN(Cc5ccccc5)CC4)c3c2c1	Pf growth 96h 2.33µM (no result: Pf growth 48h)
c1ccc(COC2CCCN(Cc3nc(-c4cccs4)no3)C2)nc1 (configuration not stated)	none
CC(C)CC(NC(=O)C1CCC(C)CC1)C(=O)Nc1ccccc1F (configuration not stated)	Pf growth 48h inconclusive
Cc1nc(N2CCN(c3ccccn3)CC2)c2c(C)c(C(=O)Nc3c(F)cc(F)cc3Br)sc2n1	Pf growth 48h 12µM
C=CCNc1nc(-c2ccc(O)c(C(N)=O)c2)cs1	CHX counter 22.0
Cc1c(C(N)=O)cc([N+](=O)[O-])cc1[N+](=O)[O-]	none (no result: NS1 inh, CHX counter, Shiga inhibitor, SARS PLpro yeast)
COC(=O)c1cc(S(=O)(=O)NCC2CCN(Cc3cccc(Cl)c3)CC2)c[nH]1	Pf growth 96h inconclusive
CC(=O)Nc1cccc(/C(C)=N/NC(=O)c2cccc(S(=O)(=O)N3CCOCC3)c2)c1	Pf growth 96h 12µM (no result: NS1 inh)
CCCOc1ccc(CSCCNC(=S)Nc2ccccc2)cc1	Pf growth 96h inconclusive, Pf growth 48h 13µM, SARS PLpro yeast inconclusive
Cc1nc(N2CCN(S(=O)(=O)c3ccccc3C#N)CC2)c2c(-c3ccccc3)csc2n1	Pf growth 96h inconclusive, Pf growth 48h 10µM (no result: NS1 inh, CHX counter, Shiga inhibitor)
CCOc1ccc(C2C=C(c3ccc(C)cc3)Nc3nnnn32)cc1 (configuration not stated)	Pf growth 96h 13µM, Pf growth 48h 8.3µM
O=C(O)c1ccc(Cn2cnc3scc(-c4ccccc4)c3c2=O)cc1	none
Cc1noc(C)c1-c1ccc2ncnc(NCc3ccccc3Cl)c2c1	none (no result: NS1 inh, Pf growth 96h, Pf growth 48h, SARS PLpro yeast)
COc1cc(C)cc(OC)c1/C=C\C(=O)O	none (no result: Pf growth 96h, Pf growth 48h, CHX counter, Shiga inhibitor, SARS PLpro yeast)
COc1ccc(CNC(=O)CN2C(=O)NC3(CCCc4sccc43)C2=O)cc1OC (configuration not stated)	Pf growth 96h 4.1µM, Pf growth 48h inconclusive (no result: NS1 inh, CHX counter, Shiga inhibitor)
CC(C)CCNC(=O)C12CN(Cc3ccccc3)CC1C(c1cccc([N+](=O)[O-])c1)=NO2 (configuration not stated)	Pf growth 96h inconclusive, Pf growth 48h inconclusive
NC(=O)Nc1ccc2c(c1)OCCO2	CHX counter 52, Shiga inhibitor 103 (no result: Pf growth 48h)
O=C(COC(=O)c1cc(S(=O)(=O)N2CCCCC2)ccc1N1CCOCC1)NCCc1ccc(F)cc1	NS1 inh inconclusive, Pf growth 96h inconclusive, Pf growth 48h inconclusive
COc1ccc(CC(=O)c2ccc(OC)c(OC)c2C)cc1OC	Pf growth 96h 10µM, Pf growth 48h inconclusive, CHX counter 23, Shiga inhibitor 56
CCCc1cc(=O)oc2c(C)c(OCC(=O)Nc3cccnc3)ccc12	Pf growth 96h 2.3µM, Pf growth 48h 3.3µM
CC(C)CC1NC(=O)N(CC(=O)NC2CCCc3ccccc32)C1=O (configuration not stated)	none (no result: NS1 inh)
COc1ccccc1C(=O)Nc1ccc2c(c1)CC1(C(=O)N(C)C(=O)N(C)C1=O)C1CCCN21 (configuration not stated)	Pf growth 96h 2.6µM, Pf growth 48h inconclusive
CC(=O)OC1N=C(c2ccccc2)c2ccccc2NC1=O (configuration not stated)	Pf growth 96h 15µM
COc1ccc(OC)c(Nc2nc(NCCO)c3ccccc3n2)c1	Pf growth 96h inconclusive, Pf growth 48h 2.1µM
C[C@@H](Oc1ccc(Oc2cnc3ccc(Cl)cc3n2)cc1)C(=O)O	none (no result: Pf growth 96h, Pf growth 48h, CHX counter, Shiga inhibitor, SARS PLpro yeast)
O=C(CSc1cccc[n+]1[O-])Nc1cc2c(cc1Cl)C(=O)c1ccccc1C2=O	CHX counter 26, Shiga inhibitor 82
COc1ccc(CC(=O)Nc2cc(Cl)ccc2N2CCCC2)cc1	Pf growth 48h inconclusive
Cc1noc(C)c1CCC(=O)N1CCCC(N2CCN(c3ccc(F)cc3)CC2)C1 (configuration not stated)	Pf growth 96h inconclusive
COc1cc2c(cc1OC)C(C(=O)Nc1ccccn1)C(c1cccnc1)N(C)C2=O (configuration not stated)	Pf growth 96h 1.7µM
CCC(=O)NC(c1cccs1)c1cc(Br)c2cccnc2c1O (configuration not stated)	Pf growth 96h 2.9µM, Pf growth 48h 0.93µM (no result: NS1 inh, CHX counter, Shiga inhibitor)
COc1ccc(-c2noc(COc3ccccc3OC)n2)cc1OC	CHX counter 12.5, Shiga inhibitor 50.1
Cc1nc2cc(NC(=O)N3CCCCC3)ccc2n1C	Pf growth 96h inconclusive, CHX counter 18.6, Shiga inhibitor 43.8
O=C(C1CCN(C2CCN(C/C(Cl)=C/c3ccccc3)CC2)CC1)N1CCOCC1	Pf growth 96h 10.4µM
CCOc1ccc(NC(=O)CN(C)C(=O)c2ccccc2OCc2c(C)noc2C)cc1OCC	none (no result: NS1 inh, CHX counter, Shiga inhibitor)
CC(CC(=O)N1CCc2ccccc21)c1ccccc1 (configuration not stated)	CHX counter 18 (no result: Pf growth 48h)
Cc1ccc(SCc2ccc(C(=O)N3CCCC3)cc2)cc1	CHX counter 39.3, Shiga inhibitor 95.7
CCOc1ccccc1C(=O)NCC(=O)NCCc1ccc(S(N)(=O)=O)cc1	none
CCN1CCN(C(CNS(=O)(=O)c2ccc(Br)cc2)c2cccnc2)CC1 (configuration not stated)	Pf growth 96h inconclusive
O=C(Nc1ccc(NC(=O)c2ccc([N+](=O)[O-])o2)cc1Cl)c1ccco1	Pf growth 48h 12µM
